Compounds with a hit are over-represented: about 18% of the library has one in this group of screens.
TDP1 block = TDP1 (human) enzyme inhibition | Q9NUW8 | recombinant TDP1, AlphaScreen DNA substrate cleavage | Potency, µM (titrated, usually from 130 µM), inactives show at the top dose activity change, negative = inhibition, usual class: inhibitors | hit rate 0.28% among 350,000 | AID 485290; also: potency is read from the fitted curve at half-maximal effect; % is scaled to controls: 0 for no effect and ±100 for the full control effect; nearly all actives have a fitted effect of over 40% in size
Target sequence (Q9NUW8 whole entry, looked up): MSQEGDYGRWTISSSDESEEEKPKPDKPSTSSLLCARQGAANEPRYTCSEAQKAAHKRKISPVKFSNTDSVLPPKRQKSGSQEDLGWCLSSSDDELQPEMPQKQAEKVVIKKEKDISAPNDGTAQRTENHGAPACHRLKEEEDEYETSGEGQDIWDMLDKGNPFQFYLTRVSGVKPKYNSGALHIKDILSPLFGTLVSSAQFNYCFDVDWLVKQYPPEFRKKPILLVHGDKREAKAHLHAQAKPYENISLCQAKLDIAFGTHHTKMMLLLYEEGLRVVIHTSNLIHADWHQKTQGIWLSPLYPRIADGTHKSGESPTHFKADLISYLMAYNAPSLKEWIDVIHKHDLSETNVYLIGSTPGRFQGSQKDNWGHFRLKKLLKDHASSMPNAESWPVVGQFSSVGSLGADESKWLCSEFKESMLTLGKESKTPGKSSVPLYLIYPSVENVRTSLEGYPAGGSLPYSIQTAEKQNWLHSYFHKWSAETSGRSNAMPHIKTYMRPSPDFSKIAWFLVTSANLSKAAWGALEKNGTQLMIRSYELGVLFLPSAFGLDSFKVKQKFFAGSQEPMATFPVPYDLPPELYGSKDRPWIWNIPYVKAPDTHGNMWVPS
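Recombinant human Tdp1 (E. coli-expressed, 1 nM final) preincubated with compounds 15 min at room temperature, then 5'-biotin/3'-phosphotyrosine-FITC DNA substrate (15 nM final) added for 5 min. AlphaScreen beads (10 ug/ml final) added 10 min; cleavage lowers signal.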
DT40 TDP1 no CPT = qHTS for Inhibitors of human tyrosyl-DNA phosphodiesterase 1 (TDP1): qHTS in cells in absence of CPT. DT40 Tdp1-/- hTDP1 cells, no CPT, ATP luminescence, 48 h. Potency, µM (highest dose often 46.2 µM), for inactives: at the top dose activity change, negative = growth inhibition, usual class: inhibitors. hit rate 15% among 420,000. AID 686978, 2013; also: potency is read from the fitted curve at half-maximal effect; % is scaled to controls: 0 for no effect and ±100 for the full control effect; nearly all actives have a fitted effect of over 55% in size
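Seeded 400 DT40-hTDP1 cells/well (vehicle DMSO, no 20 nM CPT); pinned compounds; ≥48 hr at 37 °C; CellTiter-Glo luminescence as viability measure.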
TGFb SMAD3 inh = TGF-b pathway inhibition | HepG2 CAGA-GFP TGF-b/SMAD3 reporter, GFP fluorescence, 18 h; TGF-beta stimulated, 500 pg/mL final | Potency, µM (doses to about 46.1 µM), for the others: top-dose activity, negative = inhibition, hits mostly inhibitors | hit rate 1.2% among 410,000 | AID 588855; also: potency is read from the fitted curve at half-maximal effect; % is scaled to controls: 0 for no effect and ±100 for the full control effect; nearly all actives have a fitted effect of over 65% in size
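Inhibition was scored as loss of TGF-beta-induced (500 pg/mL final, 18 hours, 37 degrees C) GFP in HEPG2 cells carrying a CAGA-GFP reporter, in DMEM with 1% FBS. Well GFP was summed per cell; Activity was normalised to unstimulated and stimulated DMSO wells, then concentration-response fitting.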
IL1B secr inh = inhibitors of inflammasome signaling (IL-1 beta secretion); hit rate 4.7% among 360,000; AID 743279; activity change, % at 57.5 µM; THP-1 LPS/ATP IL-1B secretion, AlphaLISA, 16 h; hits give low values; in the data active = activity change below about -50%; inconclusive = mostly about -30% to -49%; also: % is scaled to controls: 0 for no effect and ±100 for the full control effect
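Secreted IL-1B measured by AlphaLISA bead assay after 16 h compound exposure of THP-1 cells; compounds (final up to 57.5 uM) added 1 h before LPS (250 ng/mL) and ATP (1.25 mM) stimulation; lower signal means less secretion.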
HepG2 tox = kills HepG2 cells in TGF-b inhibitor counter-screen. HepG2 CAGA-GFP viability, ATP luminescence, 18 h. Potency, µM (series often up to 46.1 µM), without a hit: at the top dose activity change, negative = cytotoxicity, most hits filed as cytotoxic. AID 588856. hit rate 0.76% among 410,000; also: potency is read from the fitted curve at half-maximal effect
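HepG2 CAGA-GFP cells (1000/well, DMEM with 1% FBS) received compound, then TGF-beta at 500 pg/mL final, and were incubated 18 hours at 37 degrees C. Viability was read by CellTiter-Glo luminescence. Media-only wells were set as complete cell-killing and DMSO as no toxicity.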
DT40 TDP1 CPT = growth inhibition of DT40 Tdp1-/-;hTDP1 cells with camptothecin (screen for TDP1 inhibitors). chicken DT40 Tdp1-/-;hTDP1 cells + 20 nM CPT, ATP luminescence, 48 h. Potency, µM (series often up to 46.2 µM), for inactives: at the top dose activity change, negative = growth inhibition, hits mostly inhibitors. hit rate 12% among 420,000. AID 686979; also: potency is read from the fitted curve at half-maximal effect; % is scaled to controls: 0 for no effect and ±100 for the full control effect; nearly all actives have a fitted effect of over 55% in size
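Cell growth measured by CellTiter-Glo luminescence after a minimum 48 h, 37 C compound exposure with 20 nM CPT in Tdp1-knockout DT40 cells stably expressing hTDP1, seeded 400/well; qHTS titration format.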
* = called active by the depositor; ? = inconclusive; / = no result shown. Unless noted, calls follow the shape of the dose curve; as a rule, active = well fitted curve in the direction sought with a large enough effect; inconclusive = small, poorly fitted or top-dose-only effect, or another doubt; inactive = no such curve, though single readings can be large; an effect the other way counts as inactive or inconclusive.

SMILES | TDP1 block | DT40 TDP1 no CPT | TGFb SMAD3 inh | IL1B secr inh | HepG2 tox | DT40 TDP1 CPT
CN(C)c1ncnc2ccc(-c3ccc4c(c3)OCO4)cc12 | / | 23µM* | / | / | / | ?
O=C(Nc1cccc(Cl)c1)c1cc(-c2ccc3c(c2)OCO3)on1 | 1% | ? | ? | / | -38% | -29%
COc1cc(/C=C/c2nc(C#N)c(N3CCCCC3)o2)cc(OC)c1OC | 5% | 7.3µM* | 1% | / | -8% | 8.2µM*
COc1cc(C(=O)Nc2nc(-c3cccs3)cs2)cc(OC)c1OC | 11% | 13µM* | ? | -77* | -57% | 23µM*
CC1CCCN(Cc2nc3c(c(=O)n(C)c(=O)n3C)n2Cc2c(F)cccc2Cl)C1 (configuration not stated) | -2% | 9.2µM* | 5% | 8 | -8% | 8.2µM*
O=C(C1CCCC1)N1CCC(CC2CC(c3cccc(Br)c3)=NO2)(C(=O)NCC2CCCCC2)CC1 (configuration not stated) | / | ? | ? | 0 | -6% | 16µM*
CSCCC(NC(=O)c1ccccc1Cl)C(=O)Nc1ccc(C)c(S(=O)(=O)N2CCOCC2)c1 (configuration not stated) | / | ? | 0% | 2 | 3% | ?
COC(=O)c1ccccc1NC(=O)c1cnn2c(C(F)F)cc(C3CC3)nc12 | 9% | 15µM* | 2% | -9 | -2% | ?
Cc1ccccc1OCC(=O)N(Cc1nc(-c2ccccc2)no1)C(C)C | 7% | ? | -5% | ? | -37% | ?
CCC(C)NC(=O)c1cc2c(=O)n3cccc(C)c3nc2s1 (configuration not stated) | / | -16% | 9% | 26 | -8% | 0%
CCC(C)Cn1cnc2c(Sc3c([N+](=O)[O-])ncn3C)nc(N)nc21 (configuration not stated) | / | 23µM* | -8% | -56* | 8% | 16µM*
CCCCOc1ccc(C(=O)NCC2(c3ccccc3)CCOCC2)cc1 | 3% | ? | ? | -14 | 4% | 21µM*
Cc1ccc(C)c(N2CCN(c3nc4ccccc4n4c(C)nnc34)CC2)c1 | 0% | -4% | 6% | / | 0% | 0%
CC(C)(C)c1ccc(-n2ncc3c2CCCC3NC(=O)CCn2cncn2)cc1 (configuration not stated) | 1% | ? | -13% | 9 | -29% | ?
Cc1ccccc1CNC(=O)c1ccccc1NC(=O)c1nsc2ccccc12 | 0% | ? | 1% | / | -1% | ?
Cc1ccc(C(=O)Nc2ccccc2[N+](=O)[O-])cc1S(=O)(=O)N1CCOCC1 | 1% | ? | ? | -64* | -24% | 4%
COc1ccc(CN(CC(=O)NCc2ccc(F)cc2)C(=O)CCC(=O)Nc2nccs2)cc1 | 7% | ? | 3% | -11 | -23% | ?
C/C(=N\Nc1nc(C)cc(-c2ccccc2)n1)c1ccc(O)cc1 | / | 4.6µM* | ? | -74* | -34% | 7.3µM*
Cn1c(NCc2ccccc2F)nc2cc(-c3cccc(Cl)c3)sc2c1=O | / | 21µM* | 23% | -1 | 7% | 15µM*
Cc1ccccc1Cn1cc(S(=O)(=O)CC(=O)Nc2nccs2)c2ccccc21 | 8% | ? | -26% | -64* | -21% | ?
CCOC(=O)C1=C(CS(=O)(=O)c2ccccc2)NC(=O)NC1c1cc(OC)c(O)c(OC)c1 (configuration not stated) | 0% | 12% | 12% | 26 | -2% | -3%
CC(C)N(Cc1ccccc1)C(=O)COc1ccccc1 | / | ? | 1% | 3 | 2% | ?
